This passage reports Potency results from PubChem BioAssay (NCATS).

Results filed as inconclusive are left out. Activity calls are given as the source filed them. Calls follow the shape of the dose curve; as a rule, active = well fitted inhibition curve with a large enough effect; inconclusive = small, poorly fitted or top-dose-only effect; inactive = flat fitted curve, though single readings scatter.

What all share (assay): qHTS profiling for inhibitors of Plasmodium falciparum proliferation (AID 504749); also: nearly all actives have a fitted effect of over 60% in size
What all share (settings): P. falciparum in erythrocytes, SYBR Green DNA, 72 h; series mostly up to 12.8 µM
On the technique in general: qHTS replaces the single test concentration by a dilution series.

In experiment [1] the test system is AA1029. In short, it runs like this: (§1)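 P. falciparum-infected erythrocytes (0.3% parasitemia, 2.5% hematocrit final) were exposed to compounds for 72 h at 37 C in 5% CO2, then lysed with SYBR Green buffer overnight at room temperature; parasite DNA fluorescence was normalized to artemisinin and DMSO controls.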
Experiment [2] concerns ATS95. In short, it runs like this:
as §1

Experiment [3] has as its system CP192. In short, it runs like this: as §1
For experiment [4], the system named is CP201. In short, it runs like this:
as §1

The test system of experiment [5] is CP211. In short, it runs like this:
as §1

The test system of experiment [6] is CP260. The method, boiled down:
as §1

In experiment [7] the test system is CP262. In short, it runs like this:
as §1

Experiment [8] concerns CP266. In short, it runs like this: as §1
For experiment [9], the system named is CP269. The method, boiled down: as §1
Experiment [10] deals with CP286. The method, boiled down:
as §1

The test system of experiment [11] is CP291. The method, boiled down:
as §1

For experiment [12], the system named is CP305. In short, it runs like this: as §1
Experiment [13] relates to CP325. In short, it runs like this:
as §1

For experiment [14], the system named is DIV14. The method, boiled down: as §1
The subject of experiment [15] is DIV30. The method, boiled down: as §1
In experiment [16] the test system is Dd2. The method, boiled down:
as §1

The test system of experiment [17] is ICS. In short, it runs like this:
as §1

Experiment [18] has as its system P93_24. In short, it runs like this:
as §1

For experiment [19], the system named is PC15. The method, boiled down:
as §1

The test system of experiment [20] is TAB165. In short, it runs like this: as §1
Potency is read from the fitted curve at half-maximal effect.

Take `C[C@H](CCC(=O)O)[C@H]1CC[C@@H]2[C@@H]3[C@@H](O)C[C@H]4C[C@@H](O)CC[C@@]4(C)[C@H]3CC[C@@]21C`: the Potency result in experiment [1], in experiment [2], in [3], in experiment [4], in experiment [5] and in experiment [6] was “inactive” each time. In addition, the Potency result in experiment [7], in experiment [8], in experiment [9], in [10], in experiment [11] and in experiment [12] was “inactive” in each case. Further, the Potency result in [13], in [14], in [15], in [16], in experiment [17] and in [18] was “inactive” in each case. For the same molecule, the Potency entry in experiment [19] and in experiment [20] was “inactive” each time.

With `CCN[C@@H]1C[C@H](N)[C@H](O[C@H]2OC(CN)=CC[C@H]2N)[C@@H](O)[C@H]1O[C@H]1OC[C@@](C)(O)[C@@H](NC)[C@@H]1O`, the Potency result in [1], in [2], in experiment [3], in [4], in experiment [5] and in experiment [6] was “inactive” each time. Moreover, the Potency result in [7], in [8], in experiment [9], in experiment [10], in [11] and in [12] was “inactive” throughout. Also, the Potency result in experiment [13], in experiment [14], in [15], in experiment [16], in [17] and in [18] was “inactive” throughout. Besides, the Potency entry in experiment [19] and in experiment [20] was “inactive” each time.

Regarding `C[C@@H]1O[C@H](O[C@@H]2\C=C/C=C\C=C/C=C\C[C@H](C)OC(=O)/C=C\[C@H]3O[C@@H]3C[C@H](O)C[C@]3(O)C[C@@H](O)[C@@H](C(=O)O)[C@H](C2)O3)[C@@H](O)[C@H](N)[C@@H]1O` (stereo in doubt), the Potency result in [1], in [2], in experiment [3], in experiment [4], in experiment [5] and in [6] was “inactive” throughout. For the same molecule, the Potency entry in experiment [7], in [8], in experiment [9], in [10], in experiment [11] and in experiment [12] was “inactive” throughout. The Potency result in experiment [13], in experiment [14], in [15], in experiment [16], in [17] and in experiment [18] was “inactive” throughout. Further, the Potency entry in experiment [19] and in [20] was “inactive” in each case.

With `CCc1c(C)[nH]c2c1C(=O)[C@H](CN1CCOCC1)CC2`, the Potency entry in experiment [1], in [2], in experiment [3], in experiment [4], in [5] and in experiment [6] was “inactive” throughout. In addition, the Potency entry in experiment [7], in experiment [8], in [9], in [10], in experiment [11] and in experiment [12] was “inactive” each time. In addition, the Potency result in experiment [13], in experiment [14], in experiment [15], in [16], in [17] and in experiment [18] was “inactive” in each case. Further, the Potency entry in experiment [19] and in experiment [20] was “inactive” throughout.

As for `C[C@@H]1C[C@H]2[C@@H]3C[C@H](F)C4=CC(=O)C=C[C@@]4(C)[C@]3(F)[C@H](O)C[C@]2(C)[C@@]1(O)C(=O)CO`, the Potency entry in [1], in [2], in [3], in experiment [4], in experiment [5] and in [6] was “inactive” in each case. Further, the Potency result in [7], in [8], in experiment [9], in experiment [10], in [11] and in experiment [12] was “inactive” each time. Moreover, the Potency entry in experiment [13], in experiment [14], in experiment [15], in experiment [16], in experiment [17] and in [18] was “inactive” throughout. Also, the Potency entry in [19] and in experiment [20] was “inactive” each time.

As to `CCN1CCC[C@@H](OC(=O)C(c2ccccc2)c2ccccc2)C1`, the Potency entry in experiment [2], in [3], in experiment [4], in [5], in experiment [6] and in experiment [7] was “inactive” throughout. Also, the Potency result in experiment [8], in [9], in [10] and in [12] was “inactive” each time.

For the molecule `CC(C)(C)NC[C@H](O)COc1cccc2c1C[C@@H](O)[C@@H](O)C2`, the Potency entry in experiment [1], in experiment [2], in [3], in [4], in [5] and in experiment [6] was “inactive” each time. The Potency result in experiment [7], in [8], in experiment [9], in experiment [10], in experiment [11] and in experiment [12] was “inactive” throughout. Further, the Potency result in experiment [13], in [14], in [15], in experiment [16], in experiment [17] and in experiment [18] was “inactive” each time. The Potency result in experiment [19] and in experiment [20] was “inactive” each time.

Take `C[C@H](O)Cn1cnc2c1c(=O)n(C)c(=O)n2C`: the Potency entry in experiment [1], in [2], in experiment [3], in [4], in experiment [5] and in [6] was “inactive” each time. The Potency result in experiment [7], in [8], in [9], in experiment [10], in [11] and in experiment [12] was “inactive” in each case. Moreover, the Potency result in experiment [13], in experiment [14], in [15], in experiment [16], in [17] and in experiment [18] was “inactive” each time. For the same molecule, the Potency result in experiment [19] and in [20] was “inactive” throughout.

As to `NC[C@@H]1O[C@H](O[C@@H]2[C@H](O[C@@H]3O[C@H](CO)[C@@H](O)[C@@H]3O)[C@@H](O)[C@@H](N)C[C@H]2N)[C@@H](N)[C@H](O)[C@@H]1O`, the Potency result in [1], in experiment [2], in experiment [3], in experiment [4], in [5] and in experiment [6] was “inactive” in each case. The Potency entry in [7], in experiment [8], in [9], in experiment [10], in experiment [11] and in experiment [12] was “inactive” throughout. Further, the Potency entry in experiment [13], in [14], in [15], in experiment [16], in experiment [17] and in experiment [18] was “inactive” each time. Besides, the Potency result in [19] and in experiment [20] was “inactive” in each case.

`CC(=O)N(C[C@@H](C)C(=O)O)c1c(I)cc(I)c(N)c1I`: the Potency result in experiment [1], in [2], in experiment [6], in [10], in [16] and in experiment [17] was “inactive” in each case. For the same molecule, the Potency entry in [18], in experiment [19] and in [20] was “inactive” in each case.

In the case of `CCOC(=O)O[C@@H](C)OC(=O)[C@@H]1N2C(=O)[C@@H](NC(=O)[C@@H](N)c3ccccc3)[C@H]2SC1(C)C`, the Potency result in [1], in experiment [2], in [4], in [5], in experiment [6] and in experiment [7] was “inactive” throughout. Further, the Potency entry in [8], in experiment [9], in experiment [10], in experiment [11], in [12] and in experiment [13] was “inactive” in each case. Also, the Potency result in experiment [14], in experiment [15], in [16], in experiment [17], in experiment [18] and in [19] was “inactive” in each case. Besides, the Potency entry in experiment [20] is “inactive”.

For `C[C@@H](CNC1CCCCC1)OC(=O)c1ccccc1`, the Potency entry in [3], in experiment [4], in experiment [5], in experiment [7] and in experiment [8] was “inactive” in each case. Further, the Potency in [14] was 3.61 µM (active); in [16] it was 4.47 µM (active); in experiment [17], 1.78 µM (active); in [18], 3.16 µM (active).

As for `CC1(C)[C@@H](OC(=O)CCC(=O)O)CC[C@@]2(C)[C@H]1CC[C@@]1(C)[C@H]2C(=O)C=C2[C@H]3C[C@](C)(C(=O)O)CC[C@]3(C)CC[C@@]21C`, the Potency result in experiment [1], in experiment [2], in [3], in experiment [4], in experiment [5] and in experiment [6] was “inactive” each time. Besides, the Potency entry in [7], in experiment [8], in experiment [9], in experiment [10], in experiment [11] and in [12] was “inactive” throughout. In addition, the Potency entry in experiment [13], in [14], in experiment [15], in experiment [16], in [17] and in [18] was “inactive” each time. For the same molecule, the Potency result in experiment [19] and in experiment [20] was “inactive” each time.
